Screens deposited in PubChem BioAssay by Johns Hopkins Ion Channel Center.
ANO1 block: TMEM16A chloride channel inhibitors, primary screen, cell-based, HTS. AID 588511, 2011. HEK293 TMEM16A/YFP iodide influx fluorescence, ionomycin. Anoctamin-1 (Mus musculus), Q8BHY3. 310,000 tested, 1.2% active. normalized B-score (activity score, 25-100; higher = stronger inhibition) at 10 µM;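 active = ratio plate-corrected score three or more library SD toward inhibition, starting fluorescence score within five deviations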;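 also: score derived from kinetic fluorescence span divided by baseline fluorescence per well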
Target sequence (Q8BHY3 whole entry, looked up): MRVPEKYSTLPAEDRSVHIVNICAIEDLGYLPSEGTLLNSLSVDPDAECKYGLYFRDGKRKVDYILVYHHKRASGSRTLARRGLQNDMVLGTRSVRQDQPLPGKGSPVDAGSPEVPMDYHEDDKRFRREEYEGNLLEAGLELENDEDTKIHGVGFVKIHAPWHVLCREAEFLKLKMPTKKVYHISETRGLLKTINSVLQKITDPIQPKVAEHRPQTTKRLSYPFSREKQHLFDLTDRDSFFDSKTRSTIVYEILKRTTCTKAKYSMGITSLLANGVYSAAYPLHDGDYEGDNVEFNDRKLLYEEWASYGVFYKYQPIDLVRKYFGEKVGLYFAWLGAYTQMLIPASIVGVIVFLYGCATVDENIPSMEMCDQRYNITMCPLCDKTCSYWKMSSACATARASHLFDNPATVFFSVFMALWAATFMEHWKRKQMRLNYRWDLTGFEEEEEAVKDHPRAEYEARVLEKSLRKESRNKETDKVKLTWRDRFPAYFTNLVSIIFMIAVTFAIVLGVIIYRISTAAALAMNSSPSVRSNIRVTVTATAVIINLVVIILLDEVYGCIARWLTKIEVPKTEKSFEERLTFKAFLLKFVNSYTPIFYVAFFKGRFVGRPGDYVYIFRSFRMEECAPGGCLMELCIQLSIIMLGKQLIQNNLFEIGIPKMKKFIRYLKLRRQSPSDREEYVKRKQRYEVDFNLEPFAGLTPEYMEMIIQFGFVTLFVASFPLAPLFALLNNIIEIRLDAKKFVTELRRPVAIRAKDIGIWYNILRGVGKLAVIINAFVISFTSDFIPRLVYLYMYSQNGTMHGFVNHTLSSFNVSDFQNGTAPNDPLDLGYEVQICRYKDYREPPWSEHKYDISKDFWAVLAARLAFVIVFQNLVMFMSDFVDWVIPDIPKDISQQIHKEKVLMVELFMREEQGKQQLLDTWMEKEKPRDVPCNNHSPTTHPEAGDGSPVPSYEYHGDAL
ANO1 activ: TMEM16A chloride channel activators or potentiators, primary screen, cell-based, HTS | Anoctamin-1 (Mus musculus), Q8BHY3 | HEK293 TMEM16A/YFP-H148Q/I152L, iodide quench fluorescence; stronger effect = lower value | B-score at 10 µM | 340,000 tested, 0.3% active | AID 623877, 2012;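 active = fluorescence-ratio B-score plate-corrected deviation score at least 3 library SD below zero, with starting fluorescence score within 5 deviations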;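 also: channel opened by trigger with iodide after compound preincubation; score built on the fluorescence ratio of max minus min over baseline; more negative score means more quench and so TMEM16A activation or potentiation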
CHT block: inhibitors of human choline transporter CHT; High affinity choline transporter 1 (Homo sapiens), Q9GZV3; CHT-expressing cells, membrane potential dye, choline response; stronger effect = lower value; B-score at 10 µM; 310,000 tested, 0.86% active;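 active = B-score over 3 SD under the library average, and starting fluorescence ratio not unusually high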;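 also: choline stimulus applied at its EC90 after an EC20 pre-addition; B-score computed on integrated fluorescence ratio after choline addition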
CHT PAM: CHT positive allosteric modulators, primary screen, cell-based, membrane potential dye, choline EC20; High affinity choline transporter 1 (Homo sapiens), Q9GZV3; CHT-expressing cells; stronger effect = higher value; LV-AA mutant CHT in HEK293 cells; B-score at 10 µM; 310,000 tested, 0.49% active; AID 488977, 2010;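 active = initial fluorescence not abnormally high and integrated response B-score, plate-corrected, over 3 SD above library mean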
CHT act confirm: CHT activators, confirmation, cell-based, membrane potential dye, duplicate; shares compounds with CHT PAM; CHT-expressing cells, membrane potential dye fluorescence (FDSS); % of choline EC20–EC90 response window; HEK293 expressing CHT LV-AA mutant; choline added at its EC20; activation, % at 10 µM; 2,500 tested, 91% active; AID 504833, 2011;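 active = primary screen active, with duplicate mean activation above negative control mean plus 3 SD, cut at about 11% in these data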
HEK293 MP dye: membrane potential response in parental HEK293 cells, counter-screen for CHT activator project, cell-based, membrane potential dye; shares compounds with CHT PAM; membrane potential dye fluorescence (FDSS); measured after EC20 choline addition; ratio readout change at 10 µM, hits read low; 2,500 tested, 62% active;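 active = duplicate-averaged ratio beyond 3 SD from buffer wells, up or down, though filed actives are nearly all decreases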
Each line names hits and unclear results; the compound was inactive in the other large screens (follow-up assays come after a bar, where shown). Compounds with a hit are over-represented: about 2.4% of the library has one in this group of screens.

CN(Cc1ccco1)C(=O)c1ccc(S(=O)(=O)N2CCCCCC2)cc1	none (no result: ANO1 block, CHT block, CHT PAM)
O=c1c(C=NCCN2CCNCC2)c(-c2ccccc2)[nH]n1-c1ccc([N+](=O)[O-])cc1	none (no result: ANO1 activ)
O=C(COC(=O)CCSc1ccccc1)NCc1ccc(F)cc1	none
CC(=O)N(Cc1ccco1)C1(C(=O)NC2CCCCC2)CCCCC1	none
CN(C)CCN(Cc1cc2cc3c(cc2nc1Cl)OCO3)C(=O)c1ccco1	CHT PAM 6.84 | CHT act confirm 55.2 | HEK293 MP dye -56.5
CCOC(=O)C(CCCCCOc1ccccc1[N+](=O)[O-])C(=O)OCC	none
COC(=O)c1c(NC(C)=O)sc2c1CCN(Cc1ccccc1)C2	CHT PAM 7.2 | CHT act confirm 40 | HEK293 MP dye -66
COc1ccc(C(CC(=O)N2CCCC(C)C2)c2c(OC)cc(OC)c3c(-c4ccccc4)cc(=O)oc23)cc1 (stereo unspecified)	none | CHT act confirm inactive | HEK293 MP dye inactive
COc1cccc(C2=Nn3c(nnc3-c3ccccc3O)SC2)c1	none
Cc1cc(C)c2c(=O)cc(C(=O)NCc3ccccc3)oc2c1	none
O=C(N/N=C/c1ccncc1)c1cccc([N+](=O)[O-])c1	none (no result: ANO1 activ) | CHT act confirm 48.7 | HEK293 MP dye -51.3
CCOC(=O)Cc1csc(SCC(=O)Nc2cccc(C#N)c2)n1	none
C[n+]1cccc(C2C(C#N)=C(N)Oc3c2ccc2ccccc32)c1 (stereo unspecified)	none | CHT act confirm 42.6 | HEK293 MP dye -56.6
CC(C(=O)N1CCN(c2ccc(Cl)cc2)CC1)c1ncc(C(F)(F)F)cc1Cl (stereo unspecified)	none
COCC(=O)N(C)c1nnc(-c2ccc([N+](=O)[O-])cc2)s1	none | CHT act confirm 41 | HEK293 MP dye -47
CC(CCc1ccccc1)NC(=O)/C=C/c1ccc(Cl)cc1 (stereo unspecified)	none | CHT act confirm inactive | HEK293 MP dye inactive
CN1CCCCc2c1nc1ccccc1c2N (tested in a mixture with another compound)	CHT PAM 8.57 | CHT act confirm 22.7 | HEK293 MP dye -48.5
Cc1cc(NCCN(C)C)n2nc(-c3cccs3)cc2n1	CHT PAM 10.2 | CHT act confirm 47.3 | HEK293 MP dye -89.1
Oc1ccc(-c2cn3ccccc3n2)cc1O	none | CHT act confirm 37 | HEK293 MP dye -42
COc1ccc(C/C(C)=N/NS(=O)(=O)c2ccc(Br)cc2)cc1	none
COc1cc2c(cc1OC)C(SC)=NC1(CCCC1)C2	none
Clc1ccc(-c2nc3ccncc3[nH]2)cc1	CHT PAM 6.77 | CHT act confirm 51.6 | HEK293 MP dye -50.8
Cc1cnccc1CN(C)C(=O)CC1C(=O)NCCN1CC1CCCCC1 (stereo unspecified)	CHT PAM 7.7 | CHT act confirm inactive | HEK293 MP dye inactive
C/C(=N\NC(=O)c1ccccc1)c1cccc(Br)c1	none | CHT act confirm inactive | HEK293 MP dye inactive
CCn1cc(C(=O)OCC(=O)N(C)C2CCS(=O)(=O)C2)c(=O)c2ccc(C)nc21 (stereo unspecified)	CHT PAM 8.64 | CHT act confirm 54.2 | HEK293 MP dye -62.2
N=c1n(CCN2CCOCC2)c2ccccc2n1CC(O)COc1ccccc1 (stereo unspecified)	none
Cc1noc(C)c1COc1cccc(C(=O)N(C)Cc2cccs2)c1	none (no result: ANO1 block, CHT block, CHT PAM)
COc1c(N2CCN[C@H](C)C2)c(F)cc2c(=O)c(C(=O)O)cn(C3CC3)c12	CHT PAM 6.3 (no result: ANO1 activ) | CHT act confirm 31 | HEK293 MP dye -40
COc1ccc2c3c(cccc13)C(=O)N(O)C2=O	none | CHT act confirm 41 | HEK293 MP dye -30
CCn1cc(C(=O)OCC(=O)N2C(C)CCCC2C)c(=O)c2ccc(C)nc21 (stereo unspecified)	none | CHT act confirm 38.7 | HEK293 MP dye -28.8
Nc1ccc(N2CCCCC2)cc1N1CCCCC1	CHT PAM 7.88 | CHT act confirm 49.1 | HEK293 MP dye -31.9
O=C(NCc1cccnc1)c1ccc(NC(=O)c2cccc([N+](=O)[O-])c2)cc1	none
CCOC(=O)c1sc(SC)c2c1CCCC2=O	none
O=C(O)c1ccc(C[n+]2c(-c3ccccc3)csc2Nc2ccccc2)cc1	none
N#CC1=C(N)Oc2c(oc(CO)cc2=O)C1c1ccccc1[N+](=O)[O-] (stereo unspecified)	none
Cc1cnc(C(=O)Nc2cc(S(=O)(=O)N3CCOCC3)ccc2N2CCN(C)CC2)cn1	CHT PAM 9.7 | CHT act confirm 50.8 | HEK293 MP dye -56.9
O=C(O)CCCCCn1c(SCC(=O)c2ccc(O)c(O)c2)nc2ccsc2c1=O	none
CC(C)(C)c1nnc2sc(SCC(=O)N3CCCc4ccccc43)nn2c1=O	none
O=C(CSc1ccc2nnc(-c3ccccn3)n2n1)N1CCOCC1	none | CHT act confirm 41.6 | HEK293 MP dye -35.8
Cc1cccc2c(=O)cc(C(F)(F)F)[nH]c12	none
Cc1cc(C)nc(SCC(=O)Nc2ccnc3ccccc23)n1	none
Cc1ccc(S(=O)(=O)N2CCN(C(=O)CN3CCOCC3)C2c2ccccc2)cc1 (stereo unspecified)	CHT PAM 8.05 | CHT act confirm inactive | HEK293 MP dye inactive
O=C1CCN(S(=O)(=O)c2cccs2)c2ccc(C(F)(F)F)cc2N1	none
CC(C)CC(C)N1CCC(n2nccc2NC(=O)CCc2ccccc2)CC1 (stereo unspecified)	none | CHT act confirm 31.7 | HEK293 MP dye inactive
CCN(CC)c1ccc(S(=O)(=O)N2CCCCC2)cc1NC(=O)C1CSC2(C)CCC(=O)N12 (stereo unspecified)	none (no result: ANO1 block, CHT block, CHT PAM)
CC(C)(C)c1ccc(C(CC(=O)O)NC(=O)Cc2ccc(Cl)cc2)cc1 (stereo unspecified)	none
CCOc1cc(-c2sc(Nc3cc(C)ccc3OC)n[n+]2-c2ccccc2)ccc1OC	none | CHT act confirm 44 | HEK293 MP dye inactive
COc1ccc(-c2cn(-c3ccc(Br)cc3)c3[n+]2CCS3)cc1	none
Cc1ccc2nc3c(cc(C#N)c(=N)n3Cc3cccnc3)c(=O)n2c1	CHT PAM 8.5 (no result: ANO1 activ) | CHT act confirm 41 | HEK293 MP dye -28
Cc1cc(C)c(C#N)c(N2CCCC2)n1	none
N#CC1=C(N)Oc2cc(N)ccc2C1c1cccc(Br)c1 (stereo unspecified)	none | CHT act confirm 34 | HEK293 MP dye inactive
CCCC1C2C(=O)N(c3cccc(C)c3)C(=O)C2ON1c1ccccc1 (stereo unspecified)	none
O=C(CCc1ccccc1)NCC(c1ccco1)N1CCc2ccccc21 (stereo unspecified)	CHT PAM 7.52 | CHT act confirm 14.2 | HEK293 MP dye inactive
CC1CCN(CCCNc2cc(NCCO)c([N+](=O)[O-])c3nonc23)CC1	none | CHT act confirm 31 | HEK293 MP dye -62
c1cncc(-c2nc(N3CCOCC3)c3ccccc3n2)c1	CHT PAM 8.1 | CHT act confirm 53 | HEK293 MP dye -49
O=C(C[n+]1cccc2ccccc21)c1ccc([N+](=O)[O-])cc1	none
CCOC(=O)Cc1c(Cl)c2ccccc2[nH]c1=O	none
